Data taken from paper PMC4336329 (PLoS ONE, 2015).
Hit rate of the full screen: of about 310,000 compounds, about 2,200 (0.71%) showed an effect of 50% or more. The effect is printed as a negative number. Many of the other results were omitted from the sample, so strong results are more common in it than they were.

Target: human ether-à-go-go-related gene (hERG) potassium channel (human, UniProt Q12809)
Assay: primary screen, population patch clamp on CHO cells stably expressing hERG; higher = less effect of the substance

Sequence of human ether-à-go-go-related gene (hERG) potassium channel (Q12809 whole entry, looked up): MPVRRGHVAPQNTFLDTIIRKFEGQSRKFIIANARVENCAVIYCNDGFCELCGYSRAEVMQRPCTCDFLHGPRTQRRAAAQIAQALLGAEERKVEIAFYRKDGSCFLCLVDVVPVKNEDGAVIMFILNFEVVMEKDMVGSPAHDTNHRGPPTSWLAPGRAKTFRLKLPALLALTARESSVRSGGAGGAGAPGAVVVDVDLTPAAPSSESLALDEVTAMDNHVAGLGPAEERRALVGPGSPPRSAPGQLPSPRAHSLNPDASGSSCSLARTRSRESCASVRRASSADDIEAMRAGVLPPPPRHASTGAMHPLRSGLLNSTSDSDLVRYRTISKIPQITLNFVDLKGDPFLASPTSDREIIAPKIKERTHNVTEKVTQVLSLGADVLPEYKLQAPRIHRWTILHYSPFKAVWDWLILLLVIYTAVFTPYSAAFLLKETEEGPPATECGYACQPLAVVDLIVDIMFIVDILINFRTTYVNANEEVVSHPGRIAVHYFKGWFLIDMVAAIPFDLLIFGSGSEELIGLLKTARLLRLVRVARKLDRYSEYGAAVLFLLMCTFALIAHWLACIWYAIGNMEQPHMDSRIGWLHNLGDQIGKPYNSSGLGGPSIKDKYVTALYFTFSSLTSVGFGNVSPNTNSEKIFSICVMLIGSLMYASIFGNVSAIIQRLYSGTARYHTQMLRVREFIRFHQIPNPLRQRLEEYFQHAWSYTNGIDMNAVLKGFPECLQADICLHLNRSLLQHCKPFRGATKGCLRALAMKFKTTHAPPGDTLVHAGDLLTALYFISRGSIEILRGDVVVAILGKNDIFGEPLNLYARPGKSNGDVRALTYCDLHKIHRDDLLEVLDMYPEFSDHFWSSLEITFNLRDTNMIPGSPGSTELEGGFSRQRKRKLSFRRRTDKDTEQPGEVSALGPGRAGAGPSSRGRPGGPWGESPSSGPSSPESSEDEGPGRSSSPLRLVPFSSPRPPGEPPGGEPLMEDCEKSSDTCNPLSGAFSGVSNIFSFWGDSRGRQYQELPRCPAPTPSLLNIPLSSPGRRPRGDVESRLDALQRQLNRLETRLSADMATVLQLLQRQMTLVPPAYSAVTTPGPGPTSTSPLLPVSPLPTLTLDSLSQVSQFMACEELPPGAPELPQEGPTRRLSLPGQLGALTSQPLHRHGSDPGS

SMILES | hERG current change (%, negative = inhibition) at 1uM [%]
COc1ccc(OCC(=O)N2CCN(C(=O)COc3ccccc3)CC2)cc1 | -24.7
Cc1ccc(S(=O)(=O)N(CCC#N)CCN2CCCC2)cc1 | 2.4
CCN(CC)CCCN(C(C)=O)c1nc(-c2cc(OC)ccc2OC)cs1.Cl | -51
CCc1ccc(NC(=O)Nc2cc(C(=O)NCC3CCCO3)ccc2N2CC3CC(C2)c2cccc(=O)n2C3)cc1 (stereo not drawn) | 11.3
O=C1N(Cc2cccc(Cl)c2)C[C@@H]2C[C@@H](c3cccn3-c3nccs3)N3CCC[C@@]123 | -19.2
CCOC(=O)c1c(C)[nH]c(C(=O)C(C)OC(=O)c2ccc(NC(=O)CC#N)cc2)c1C (stereo not drawn) | 17.5
Cc1ccc(C(=O)N/C(=C\c2ccc(-c3cc(Cl)ccc3Cl)o2)C(=O)NCc2cccnc2)cc1 | 5.35
Cc1ccc(CN2CCN(Cc3cccn3-c3ccccn3)CC2CCO)o1 (stereo not drawn) | -59.5
C=CCOC(=O)C1=C[C@H](c2ccc(C(F)(F)F)cc2)C[C@H](OCCCCO)O1 | 9.6
Cc1ccsc1C(=O)C1CCCN(Cc2cc(F)ccc2-n2cccn2)C1 (stereo not drawn) | -45.5
COc1ccc(NC(=O)CN2CCN(CC(=O)Nc3ccc(F)cc3)CC2)c(OC)c1 | -83.3
COc1ccc(NC(=O)N2CCC(Cc3ccccc3)CC2)cc1 | 6.74
Cc1cc(/C([O-])=C(/C(=S)Nc2ccccc2)[n+]2ccccc2)c(C)n1-c1ccccc1 | 9.1
COc1ccc(CN2CCN(CCc3ccccc3)C(CCO)C2)c(O)c1 (stereo not drawn) | -26.9
O=C(CCC(=O)N1CCOc2ccccc21)NCCCN1CCN(Cc2ccccc2)CC1 | -41.9
Cc1cc(=O)n2nc(N3CCC(C(=O)NCc4cccnc4)CC3)sc2n1 | 6.87
O=C(CSc1nc2c(sc3ccccc32)c(=O)n1CCCN1CCCC1)NCC1CCCO1 (stereo not drawn) | -19.8
CCC(=O)c1ccc(N2CCN(C(=O)COc3ccccc3F)CC2)c(F)c1 | -19.1
O=[N+]([O-])c1cccc(Cl)c1CSc1ccccn1 | 11
CCOc1ccccc1N1CC(O)=C(c2nc3ccccc3s2)C1=N | 5.48
O=C(C[n+]1cn(C(F)F)c2ccccc21)c1ccc(OC(F)F)cc1.[Br-] | -53.7

SMILES | hERG current change (%, negative = inhibition) at 1uM [%]
COc1ccccc1NS(=O)(=O)c1cccc(C(=O)NCC(c2ccc(F)cc2)N2CCOCC2)c1 (stereo not drawn) | -2.64
CCNC(=O)c1cc2c(=O)n3cccc(C)c3nc2n(CCc2ccccc2)c1=N | -90.7
COc1cc(/C=N/NC(=O)c2ccccc2)ccc1O | -5.66
CC(NC(=O)c1ccc2c(c1)OCO2)C1CCCO1 (stereo not drawn) | -0.0414
O=C(CCc1nnc2ccc(N3CCCC3)nn12)Nc1cc(F)ccc1F | -9.58
Cc1cc(C(=O)N2CCCC(N3CCN(c4ccc(F)cc4)CC3)C2)no1 (stereo not drawn) | -19.1
COc1ccc(CC(=O)Nc2ccc(OC(C)=O)cc2C(=O)O)cc1 | -3.47
COc1ccc(/C=C/c2c([N+](=O)[O-])c(=O)n(C)c(=O)n2C)cc1OC | 5.36
COC(=O)c1cc(S(=O)(=O)NCC2CCN(Cc3ccc(Cl)cc3)CC2)c[nH]1 | -59.6
COc1cccc(NC(=O)c2cc(-c3cccnc3)nc3c(Cl)cccc23)c1 | 7.59
C/C=C/c1ccc(OCCCNC)c(OC)c1.O=C(O)C(=O)O | -10.9
CCC(C)NC(=S)Nc1ccccc1OC (stereo not drawn) | 1.64
C/C(CC(=O)Nc1cccc(Cl)c1Cl)=N\NC(=O)c1ccccc1C | 8.35
COc1ccc(C(=O)ON=C2CCN(c3ccc([N+](=O)[O-])cc3)CC2)cc1 | -57.7
CCOC(=O)C1CCCCN1C(=O)CCc1c(C)nc2cc(-c3ccccc3)nn2c1C (stereo not drawn) | -14
CCN1/C(=C/c2cc[n+](C)cc2)C=Cc2cc(C)ccc21.[I-] | -55.5
COc1ccc(CC2(CO)CCN(Cc3cnn(-c4ccc(F)cc4)c3)CC2)cc1 | -79.2
CN(C)c1cc(NC(=O)CNC(C)(C)CC(C)(C)C)c2ccccc2n1.O=C(O)C(=O)O | -7.36
COc1ccc(C=O)cc1Cn1ccnc1C.Cl | 15.4
CC(=O)NC(=S)NNC(=O)C(c1ccccc1)c1ccccc1 | 15
Cc1cccc(Nc2nc(N)nc(CN3CCN(c4ccccc4)CC3)n2)c1 | -7.51

SMILES | hERG current change (%, negative = inhibition) at 1uM [%]
O=C1OC(Nc2ccc(Cl)cn2)c2ccccc21 (stereo not drawn) | 2.2
Cc1cccc(-c2ccc(NC(=O)C3CCN(CC4CC4)CC3)cc2)c1 | -5.16
CCC(=O)Nc1ccc2c(c1)nc(CCN1CCN(c3ccccn3)CC1)n2C | 4.59
O=C(NC1CCN(Cc2ccc(Cl)cc2Cl)CC1)c1ccccc1 | -6.37
CS(=O)(=O)Nc1ccccc1C(=O)NCc1ccco1 | 1.75
CCCCCCCCCCCCOC1OC(CO)C(O)C(O)C1NC(C)=O (stereo not drawn) | 4.7
O=C(CNc1ccc(F)cc1)N/N=C/c1c(O)ccc2ccccc12 | 6.94
CCN1CCN(CCCNC(=O)CCc2nc(-c3ccc(OC)cc3)no2)CC1 | 6.54
CCCCn1c(=N)n(CC(O)COc2ccc(C)cc2)c2ccccc21.Cl (stereo not drawn) | -77
Cc1cc(Cl)cc(Br)c1OCCCCn1cncn1 | -0.515
CCN1/C(=C/C=C/c2oc3ccc(-c4ccccc4)cc3[n+]2CC)Oc2ccc(-c3ccccc3)cc21.CCOS(=O)(=O)[O-] | -2.56
CCCN(c1ccc(OCC)cc1)S(=O)(=O)c1ccc2c(c1)CCN2C(=O)CCC(=O)O | 12.5
CCN(CC)CCC(c1ccc2c(c1)OCO2)c1c(O)cc(OC)cc1OC (stereo not drawn) | -73.4
Cl.OCCN1CCN(c2nc(NCc3ccco3)c3ccccc3n2)CC1 | -39.4
O=C(CN1CCN(CC(=O)Nc2ccc(Cl)cc2)CC1)Nc1ccc(F)cc1 | -86.9
CN(C)CCCN(C(=O)COc1ccc(Cl)cc1)c1nc2ccc(F)cc2s1.Cl | 8.45
O=C(Nc1ccncc1)Nc1cccc(Cl)c1 | 6.49
O=C(NC1CC2CCC(C1)N2Cc1ccccc1)c1cccc(F)c1 (stereo not drawn) | -17.5
C=CCn1c(SCC(=O)N2CCN(c3ccccc3)CC2)nnc1-c1ccco1 | 4.57
Cc1c(NC(=O)c2ccc(S(=O)(=O)N3CCOCC3)cc2)cccc1[N+](=O)[O-] | 7.56
Cc1ccc(C2C(=O)N(C3CCC(C)CC3)CC(=O)N2C2CCCC2)cc1 (stereo not drawn) | -13.1

SMILES | hERG current change (%, negative = inhibition) at 1uM [%]
CC(/C=C/c1ccc(N(C)C)cc1)=N\N=C(/N)SC1CC(=O)N(c2ccc(C(=O)O)cc2)C1=O (stereo not drawn) | 3.7
O=c1c(Cc2ccc(F)cc2)c(O)ccn1CCCn1ccnc1 | 20.5
O=C(Oc1cccc([N+](=O)[O-])c1)C1CCN(C(=O)c2ccc(F)cc2)CC1 | -3.31
COc1nc(-c2ccccc2)ccc1-c1noc(COc2ccccc2)n1 | 17.7
CCCCOc1ccc(CN(C)c2ncnc(N)n2)cc1 | -1.16
CC(C)COC(=O)CCNc1n[nH]c(=O)[nH]c1=O | 3.64
CCCc1n[nH]c2c1/C(=N\OCC)CC(C)(C)C2 | 12.8
O=C(O)COCC(=O)N1CCN(C2c3ccccc3-c3ccccc32)CC1 | 12.4
CCOc1ccc(CN2CCCC(CNC(=O)c3ccc(F)cc3)C2)cc1CO (stereo not drawn) | -50.5
C/C(=N/OCO/N=C(\C)c1ccc(F)cc1F)c1ccc(F)cc1F | 21.9
COCCNC(=O)c1cc2c(=O)n3cccc(C)c3nc2n1C | 22.6
CCOc1ccc2nc(N3CCC(C(=O)N4CCN(c5ncccn5)CC4)CC3)sc2c1 | 4.83
CC(C)C(=O)N1CCN(c2nc(-c3ccc(Cl)cc3)cs2)CC1 | -69.6
O=C(Nc1c(C(=O)N2CCC(N3CCCCC3)CC2)oc2ccccc12)c1ccc(F)cc1 | -47.7
CC(NC(=O)c1ccc(S(=O)(=O)N(C)C)cc1)c1ccc(-n2ccnc2)cc1 (stereo not drawn) | -40.5
N=c1c2c(-c3ccccc3)c(-c3ccccc3)n(Cc3ccco3)c2ncn1Cc1ccco1 | -26.8
Nc1c2c(nc3ccn(-c4ccccc4)c(=O)c13)CCCCC2 | -37.1
CCOC(=O)C1(Cc2ccc(Cl)cc2)CCN(Cc2nccn2CC)CC1 | -57
OCCC1CN(Cc2cccn2-c2ccccn2)CCN1Cc1ccccc1 (stereo not drawn) | -61.4
N#Cc1cccnc1N1CCN(C(=O)c2ccco2)CC1 | 12.7
O=C(CSc1nnc(-c2cccnc2)n1CCN1CCCCC1)Nc1cccc(Cl)c1 | -80.3
